# In PubChem BioAssay (Tox21):
# Values joined by “and” are separate entries in the source; they are usually repeats but may differ in a detail not shown here. Equal values may be shown once. A number with no mark means an inactive call. Inconclusive results are not listed. A call without a number means that no potency is given here. Active and inactive are the calls of the source. Calls come from the whole dose curve.
# Assays:
# [1] = biological target: Acetylcholinesterase (Homo sapiens) (UniProt P22303); assay: Acetylcholinesterase (AChE) small molecule antagonists: enzyme-based qHTS assay (AID 1347397); conditions: Potency: AChE enzyme activity inhibition; outcome: AChE enzyme activity inhibition; note: nearly all actives have a fitted effect of over 55% in size; note: potency is the fitted concentration of half-maximal effect
# Outline: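 Colorimetric DTNB readout of acetylthiocholine hydrolysis, 10 min at room temperature, after 30 min room-temperature exposure of 50 mU/mL recombinant human enzyme to compound; DMSO vehicle control.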
# [2] = biological target: Acetylcholinesterase (Homo sapiens) (UniProt P22303); assay: Acetylcholinesterase (AChE) small molecule antagonists: fluorescence cell-based qHTS assay (AID 1347398); conditions: Potency: AChE activity; outcome: AChE activity; note: nearly all actives have a fitted effect of over 50% in size; note: potency is the fitted concentration of half-maximal effect
# Outline: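 Cellular AChE activity read as thiocholine from acetylthiocholine hydrolysis, detected by Thiolite Green fluorescence at 490/520 nm after 40 min at room temperature. Compounds were pre-incubated 30 min at 37 C on adherent SH-SY5Y cells.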
# [3] = biological target: Acetylcholinesterase (Homo sapiens) (UniProt P22303); assay: Acetylcholinesterase (AChE) small molecule antagonists: enzyme-based qHTS assay with human liver microsomes (AID 1347399); conditions: Potency: qHTS inhibition; outcome: qHTS inhibition; note: nearly all actives have a fitted effect of over 60% in size
# Outline: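 Recombinant human AChE (50 mU/mL in the enzyme mix) and human liver microsomes (0.25 mg/mL final) were preincubated with compound and NADPH (0.25 mg/mL final) for 30 min at 37 C. Acetylthiocholine/DTNB was then added; thiocholine was read colorimetrically after 10 min at room temperature.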
# Acetylcholinesterase (Homo sapiens), sequence (P22303 whole entry, looked up): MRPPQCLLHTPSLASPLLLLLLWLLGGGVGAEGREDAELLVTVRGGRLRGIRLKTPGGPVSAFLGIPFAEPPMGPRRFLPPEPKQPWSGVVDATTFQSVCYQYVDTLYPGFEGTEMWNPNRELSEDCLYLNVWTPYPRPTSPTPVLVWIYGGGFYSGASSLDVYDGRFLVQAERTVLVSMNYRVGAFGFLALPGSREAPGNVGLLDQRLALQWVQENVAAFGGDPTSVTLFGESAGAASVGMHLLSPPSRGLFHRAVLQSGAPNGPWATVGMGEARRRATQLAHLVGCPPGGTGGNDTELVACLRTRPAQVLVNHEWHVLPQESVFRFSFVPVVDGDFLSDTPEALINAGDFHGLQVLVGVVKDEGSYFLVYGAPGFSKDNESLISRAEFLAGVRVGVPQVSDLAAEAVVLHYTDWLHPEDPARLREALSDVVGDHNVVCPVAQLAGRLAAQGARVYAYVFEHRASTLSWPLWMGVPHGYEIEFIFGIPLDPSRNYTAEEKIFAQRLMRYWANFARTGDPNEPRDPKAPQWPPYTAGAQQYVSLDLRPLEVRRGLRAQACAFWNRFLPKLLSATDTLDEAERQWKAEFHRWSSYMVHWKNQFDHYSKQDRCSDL
Structure (SMILES),Potency [1],Potency [2],Potency [3]
CCN1CCCC1CNC(=O)c1cc(S(=O)(=O)CC)c(N)cc1OC (stereo not drawn),15.5 µM (active),13.8 µM (active),–
CCCCCCCCCCCCCCCCCCNC(=O)OC1CCN(C(=O)OC[C@H](COC(=O)N(Cc2cccc[n+]2CC)C(=O)c2ccccc2OC)OC)CC1,30.9 µM (active),inactive,inactive
CCCCNc1ccc(C(=O)OCCN(CC)CC)cc1,30.9 µM (active),2.45 µM (active),inactive
CCC(CC)C(C)CCOC(C)=O (stereo not drawn),inactive,inactive,inactive
CCc1cccc(CC)c1NC(=O)CN(CC(=O)O)CC(=O)O,inactive,inactive,inactive
CSc1nc(NC2CC2)nc(NC(C)(C)C)n1,inactive,inactive,inactive
CC(C(=O)O)c1ccc(C(=O)c2ccccc2)s1 (stereo not drawn),inactive,inactive,inactive
Nc1ccc(Oc2ccc(N)c(N)c2)cc1,inactive,inactive,–
CCC(C)OC(C)CC (stereo not drawn),inactive,inactive,inactive
COC(=O)C1=C(C)NC(C)=C(C(=O)OCCN2CCN(C(c3ccccc3)c3ccccc3)CC2)C1c1cccc([N+](=O)[O-])c1 (stereo not drawn),inactive,inactive,inactive
[Cl][Pt-2]([Cl])([Cl])[Cl],17.9 µM (active),35.7 µM (active),–
C/C=C1\C(=O)C[C@H]2[C@@H]3CCC4=CC(=O)CC[C@]4(C)[C@H]3CC[C@]12C,inactive,inactive,inactive
CC(C)(C)NCC(O)COc1cccc2c1C[C@H](O)[C@H](O)C2 (stereo partly drawn),inactive,inactive,inactive
Cc1nccn1CC1CCc2c(c3ccccc3n2C)C1=O (stereo not drawn),inactive,15.5 µM (active),inactive
Cc1cccc(O)c1N,inactive,inactive,inactive
CCCC[N+](C)(CCCC)CCCC,inactive,inactive,inactive
O=C(O)C1(C(=O)Nc2ccc(Cl)cc2Cl)CC1,inactive,inactive,inactive
CCCCCCCCCCCCCC[P+](CCCC)(CCCC)CCCC,31.6 µM (active) and 39.9 µM (active),35.4 µM (active) and 63.3 µM (active),inactive
CC(=O)OCC(CCn1cnc2cnc(N)nc21)COC(C)=O,inactive,inactive,inactive
CCC(C)(C)C1CCC(=O)CC1,inactive,inactive,inactive
Cc1[nH]c(=O)c(C#N)cc1-c1ccncc1,inactive,inactive,inactive

Structure (SMILES),Potency [1],Potency [2],Potency [3]
COc1cccc2c1C(=O)c1c(O)c3c(c(O)c1C2=O)C[C@@](O)(C(=O)CO)C[C@@H]3O[C@H]1C[C@H](N)[C@H](O[C@@H]2CCCCO2)[C@H](C)O1,inactive,inactive,inactive
CC(=O)C(C)=O,inactive,inactive,inactive
Cn1c(N)c(N=O)c(=O)n(C)c1=O,inactive,inactive,inactive
CCCCCCCCCCCC(=O)NCCCN(C)C,inactive,31.7 µM (active),inactive
COc1cnc(NS(=O)(=O)c2ccc(N)cc2)nc1,inactive,inactive,inactive
Cc1cc2c(cc1C(F)(F)F)N(C(=O)Nc1ccc(Oc3cccnc3C)nc1)CC2,inactive,inactive,inactive
C=CCOCC(O)CO (stereo not drawn),inactive,inactive,inactive
COc1ccc(-c2cc(=O)c3c(O)cc(O[C@@H]4O[C@H](CO[C@@H]5O[C@@H](C)[C@H](O)[C@@H](O)[C@H]5O)[C@@H](O)[C@H](O)[C@H]4O)cc3o2)cc1O,inactive,inactive,inactive
CCN1CCC[C@H]1CNC(=O)c1cc(S(N)(=O)=O)ccc1OC,inactive,inactive,inactive
CCCCN,inactive,inactive,inactive
CCCCCCCCCCCCN(CCCCCCCCCCCC)CCCCCCCCCCCC,inactive,inactive,inactive
Cc1ccc(O)c([N+](=O)[O-])c1,inactive,inactive,inactive
Clc1nnc(Cl)c2ccccc12,inactive,inactive,inactive
CCCCCCCCCCCCCCCCCC[N+](C)(C)Cc1ccccc1,28.5 µM (active),71.7 µM (active),inactive
CCO[Si](CCCSSSSCCC[Si](OCC)(OCC)OCC)(OCC)OCC,inactive,inactive,inactive
CCN1CCCC1CNC(=O)c1cc(S(N)(=O)=O)ccc1OC (stereo not drawn),inactive,inactive,inactive
O=C1C=CC(=O)N1c1cccc(N2C(=O)C=CC2=O)c1,inactive,44.8 µM (active),inactive
Cc1c(C)c([N+](=O)[O-])c(C(C)(C)C)c([N+](=O)[O-])c1C,inactive,inactive,inactive
CCNC(=O)NCCCOc1cccc(CN2CCCCC2)c1,inactive,inactive,inactive
CCCCCCCC(=O)N(C)C,inactive,inactive,inactive
CCCCCCCC[N+](CCCCCCCC)(CCCCCCCC)CCCCCCCC,39.8 µM (active),70.9 µM (active),inactive
